Experimental data reported in PubChem BioAssay (Tox21).
Records with an inconclusive call do not appear. Where a call stands in place of a potency, no number is given. Active and inactive are the calls of the source. The call rests on the fitted dose curve.

Key:
[1] = biological target: Acetylcholinesterase (Homo sapiens) (UniProt P22303); assay: Acetylcholinesterase (AChE) small molecule antagonists: colormetric cell-based qHTS assay (AID 1347395); further: nearly all actives have a fitted effect of over 30% in size; further: potency means the concentration at half of the fitted maximal effect
Acetylcholinesterase (Homo sapiens), sequence (P22303 whole entry, looked up): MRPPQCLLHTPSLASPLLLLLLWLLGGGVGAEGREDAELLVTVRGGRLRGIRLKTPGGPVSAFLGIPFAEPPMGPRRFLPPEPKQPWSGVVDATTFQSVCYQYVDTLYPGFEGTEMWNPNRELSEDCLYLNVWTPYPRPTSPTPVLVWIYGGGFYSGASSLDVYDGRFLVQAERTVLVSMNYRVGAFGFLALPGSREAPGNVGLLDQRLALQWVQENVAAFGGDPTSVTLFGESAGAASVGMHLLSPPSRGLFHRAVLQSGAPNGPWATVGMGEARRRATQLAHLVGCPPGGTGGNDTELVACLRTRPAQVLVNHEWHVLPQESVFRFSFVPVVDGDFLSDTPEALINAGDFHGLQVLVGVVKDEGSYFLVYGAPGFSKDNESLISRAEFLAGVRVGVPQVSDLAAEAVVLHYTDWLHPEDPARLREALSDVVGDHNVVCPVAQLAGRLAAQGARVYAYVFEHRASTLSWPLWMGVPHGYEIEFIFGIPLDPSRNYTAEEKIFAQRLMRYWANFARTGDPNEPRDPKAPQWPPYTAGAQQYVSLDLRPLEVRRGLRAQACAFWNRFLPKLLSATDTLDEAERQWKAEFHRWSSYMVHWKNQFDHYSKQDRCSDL
How it was run: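 SH-SY5Y cells attached overnight, exposed to compound 30 min at 37 C, then given DTNB/acetylthiocholine; after 90 min at 37 C, colorimetric thiocholine read gives cellular AChE activity.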

[2] = biological target: Acetylcholinesterase (Homo sapiens) (UniProt P22303); assay: Acetylcholinesterase (AChE) small molecule antagonists: enzyme-based qHTS assay (AID 1347397); details: Potency: AChE enzyme activity inhibition; outcome: AChE enzyme activity inhibition; further: nearly all actives have a fitted effect of over 55% in size; further: potency means the concentration at half of the fitted maximal effect
How it was run: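 Recombinant human AChE, dispensed at 50 mU/mL, was preincubated with Tox21 10K compounds or DMSO vehicle for 30 min at room temperature. DTNB plus acetylthiocholine was then added, and thiocholine was measured colorimetrically after a further 10 min.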

[3] = biological target: Acetylcholinesterase (Homo sapiens) (UniProt P22303); assay: Acetylcholinesterase (AChE) small molecule antagonists: enzyme-based qHTS assay with human liver microsomes (AID 1347399); details: Potency: qHTS inhibition; outcome: qHTS inhibition; further: nearly all actives have a fitted effect of over 60% in size
How it was run: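 Recombinant human AChE (50 mU/mL in the enzyme mix) and human liver microsomes (0.25 mg/mL final) were preincubated with compound and NADPH (0.25 mg/mL final) for 30 min at 37 C. Acetylthiocholine/DTNB was then added; thiocholine was read colorimetrically after 10 min at room temperature.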

SMILES: CCCOC(C(=O)OC1CCN(C)CC1)(c1ccccc1)c1ccccc1
- Potency [1]: inactive
- Potency [2]: inactive
- Potency [3]: inactive

SMILES: CN(Cc1cc(Br)cc(Br)c1N)C1CCCCC1
- Potency [1]: inactive
- Potency [2]: inactive
- Potency [3]: inactive

SMILES: CN(C/C=C/c1ccccc1)Cc1cccc2ccccc12
- outcome [1]: inactive
- outcome [2]: inactive
- outcome [3]: inactive

SMILES: COc1c(C)c2c(c(O)c1C/C=C(\C)CCC(=O)O)C(=O)OC2
- Potency [1]: inactive
- Potency [2]: inactive
- Potency [3]: inactive

SMILES: COc1cc(S(=O)(=O)O)c(C)cc1N=Nc1c(O)ccc2cc(S(=O)(=O)O)ccc12
- Potency [1]: inactive
- Potency [2]: inactive
- Potency [3]: inactive

SMILES: Cc1c(-c2ccccc2)oc2c(C(=O)OCCN3CCCCC3)cccc2c1=O
- Potency [1]: inactive
- Potency [2]: inactive
- Potency [3]: inactive

SMILES: Cc1ccc(N)cc1S(=O)(=O)O
- Potency [1]: inactive
- Potency [2]: inactive
- Potency [3]: inactive

SMILES: NC(=O)NC1N=C([O][Al])NC1=O (stereo not given)
- Potency [1]: inactive
- Potency [2]: inactive
- Potency [3]: inactive

SMILES: CCOc1cc(N)c(Cl)cc1C(=O)NCC1CN(Cc2ccc(F)cc2)CCO1 (stereo not given)
- Potency [1]: inactive
- Potency [2]: inactive
- Potency [3]: inactive

SMILES: COc1cc(C(C)=O)ccc1OCCCN1CCC(c2noc3cc(F)ccc23)CC1
- Potency [1]: 19.5 µM (active)
- Potency [2]: inactive
- Potency [3]: inactive

SMILES: CSc1ccc(C(=O)c2[nH]c(=O)[nH]c2C)cc1
- Potency [1]: inactive
- Potency [2]: inactive
- Potency [3]: inactive

SMILES: CCN(CC)c1ccc2c(c1)Oc1cc(N(CC)CC)ccc1C21OC(=O)c2ccccc21
- Potency [1]: inactive
- Potency [2]: inactive
- Potency [3]: inactive

SMILES: Cc1c(C)c2c(c(C)c1OC(=O)CCC(=O)OCCO)CC[C@@](C)(CCC[C@H](C)CCC[C@H](C)CCCC(C)C)O2
- Potency [1]: inactive
- Potency [2]: inactive
- Potency [3]: inactive

SMILES: CCCCN(CCCC)CC(O)c1cc(Cl)cc2c1-c1ccc(Cl)cc1/C2=C/c1ccc(Cl)cc1 (stereo not given)
- Potency [1]: inactive
- Potency [2]: inactive
- Potency [3]: inactive

SMILES: C/C(=N/NC(=O)c1ccncc1)C(=O)O
- Potency [1]: inactive
- Potency [2]: inactive
- Potency [3]: inactive

SMILES: C[Si](C)(C)C
- Potency [1]: inactive
- Potency [2]: inactive
- Potency [3]: inactive

SMILES: Cc1c(I)c(=O)n(-c2ccccc2)n1C
- Potency [1]: inactive
- Potency [2]: inactive
- Potency [3]: inactive

SMILES: CNC(=S)NC
- Potency [1]: inactive
- Potency [2]: inactive
- Potency [3]: inactive

SMILES: CC(C)C[P+](C)(CC(C)C)CC(C)C
- Potency [1]: 40.2 µM (active)
- Potency [2]: inactive
- Potency [3]: inactive

SMILES: CCCCCCCCCCCCCC[P+](CCCC)(CCCC)CCCC (tested in a mixture with another compound)
- Potency [1]: inactive
- Potency [2]: inactive
- Potency [3]: inactive

SMILES: CCN(CC)CCNc1ccc(CO)c2sc3ccccc3c(=O)c12
- Potency [1]: inactive
- Potency [2]: inactive
- Potency [3]: inactive

SMILES: O=C(Nc1cccc2c(=O)cc(-c3nn[nH]n3)oc12)c1ccc(OCCCCc2ccccc2)cc1
- Potency [1]: inactive
- Potency [2]: 27.5 µM (active)
- Potency [3]: inactive

SMILES: CC1(CN2CCC(n3c(=O)[nH]c4ccccc43)CC2)OCc2ccccc2-n2cccc21 (stereo not given)
- Potency [1]: inactive
- Potency [2]: inactive
- Potency [3]: inactive

SMILES: C(/C=C/C=C/Nc1ccccc1)=Nc1ccccc1
- Potency [1]: 35.6 µM (active)
- Potency [2]: inactive
- Potency [3]: inactive

SMILES: CCOC(=O)c1ccc(C#Cc2ccc3c(c2)C(C)(C)CCS3)nc1
- Potency [1]: inactive
- Potency [2]: inactive
- Potency [3]: inactive

SMILES: O=[N+]([O-])C1(Br)COCOC1
- Potency [1]: inactive
- Potency [2]: inactive
- Potency [3]: inactive

SMILES: CCN(CC)CCOc1ccccc1C(=O)CCc1ccccc1
- Potency [1]: inactive
- Potency [2]: inactive
- Potency [3]: inactive

SMILES: CN1CCN(CCC(=O)N2c3ccccc3Sc3ccc(C(F)(F)F)cc32)CC1
- Potency [1]: inactive
- Potency [2]: inactive
- Potency [3]: inactive

SMILES: Oc1ccc(C2(c3ccc(O)cc3)CC3CC2C2CCCC32)cc1 (stereo not given)
- Potency [1]: inactive
- Potency [2]: 76.5 µM (active)
- Potency [3]: inactive

SMILES: COC(=O)C(c1ccccc1Cl)N1CCc2sccc2C1 (stereo not given)
- Potency [1]: inactive
- Potency [2]: inactive
- Potency [3]: inactive

SMILES: CCCOc1ccc2c(c1)CC[C@@H]1[C@@H]2CC[C@]2(C)C(OC)CC[C@@H]12 (stereo not given in full)
- Potency [1]: inactive
- Potency [2]: inactive
- Potency [3]: inactive

SMILES: CNC(=O)c1c(I)c(NC(C)=O)c(I)c(C(=O)O)c1I
- Potency [1]: inactive
- Potency [2]: inactive
- Potency [3]: inactive

SMILES: COc1ccc2cc(CCC(C)=O)ccc2c1
- Potency [1]: inactive
- Potency [2]: inactive
- Potency [3]: inactive

SMILES: CN(C)CCOC(c1ccc(Cl)cc1)c1ccccn1 (stereo not given)
- Potency [1]: inactive
- Potency [2]: inactive
- Potency [3]: inactive

SMILES: O=C(Cl)c1cc(C(=O)Cl)cc(C(=O)Cl)c1
- Potency [1]: inactive
- Potency [2]: inactive
- Potency [3]: inactive

SMILES: CCN(CC)CCOCCOC(=O)C1(c2ccccc2)CCCC1
- Potency [1]: inactive
- Potency [2]: inactive
- Potency [3]: inactive

SMILES: O=C(CCS)OCC(COC(=O)CCS)(COC(=O)CCS)COC(=O)CCS
- Potency [1]: inactive
- Potency [2]: inactive
- Potency [3]: inactive

SMILES: COc1cc(OC)nc(NC(=O)NS(=O)(=O)Nc2ccccc2C(=O)N(C)C)n1
- Potency [1]: inactive
- Potency [2]: inactive
- Potency [3]: inactive

SMILES: COc1ccccc1N=Nc1c(S(=O)(=O)O)cc2cc(S(=O)(=O)O)cc(NC(C)=O)c2c1O
- Potency [1]: inactive
- Potency [2]: inactive
- Potency [3]: inactive

SMILES: O=C(Nc1ccc2c(O)c(N=Nc3ccc(N=Nc4ccc(S(=O)(=O)O)cc4)cc3)c(S(=O)(=O)O)cc2c1)c1ccccc1
- Potency [1]: inactive
- Potency [2]: inactive
- Potency [3]: inactive

SMILES: CN(C)CCN1C(=O)c2ccccc2N(C)c2ccccc21
- Potency [1]: inactive
- Potency [2]: inactive
- Potency [3]: inactive

SMILES: C=CCN1C[C@H](C(=O)N(CCCN(C)C)C(=O)NCC)C[C@@H]2c3cccc4[nH]cc(c34)C[C@H]21
- Potency [1]: 34.7 µM (active)
- Potency [2]: inactive
- Potency [3]: inactive

SMILES: CN[C@H]1CC[C@@H](c2ccc(Cl)c(Cl)c2)c2ccccc21
- Potency [1]: inactive
- Potency [2]: inactive
- Potency [3]: inactive

SMILES: CCN(CC)CCOC(=O)C(Cc1cccc2ccccc12)CC1CCCO1 (stereo not given)
- Potency [1]: inactive
- Potency [2]: inactive
- Potency [3]: inactive

SMILES: COc1c(C)c2c(c(O)c1C/C=C(\C)CCC(=O)OCCN1CCOCC1)C(=O)OC2
- Potency [1]: 27.5 µM (active)
- Potency [2]: inactive
- Potency [3]: inactive
